Compounds with a hit are over-represented: about 1.6% of the library has one in this group of screens.
STAT1 blocker – reduces IFN-gamma driven STAT1 reporter signal; AID 920; inhibition, % at 5.5 µM; NIH 3T3 STAT1-luciferase reporter, luminescence; 200,000 tested, 0.35% active;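 active = inhibition above a set limit, the mean inhibition across all tested compounds plus 3 SD, cut at about 34% in these data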;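 also: 0% = IFN-gamma with DMSO and 100% = IFN-gamma with 300 µM nifuroxazide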
Platelet DG rel – platelet dense granule release activity. human platelet-rich plasma, SFLLRN dense granule ATP release, luminescence. inhibition, %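 (compounds screened at 7.5 µM in platelet-rich plasma)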. 300,000 tested, 0.22% active;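 active = mean replicate score, as percent of positive control, at or above 50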
PPC-1+TRAIL kill – PPC-1 cancer cell killing with TRAIL present; 220,000 tested, 0.41% active; AID 1443; PPC-1 cells + TRAIL, ATPLite viability luminescence; cell killing (% activity), % at 4 µM or 5 µM;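 active = cell killing above 50% in the first pass at 4 µM, then a duplicate retest at 5 µM averaging 50% or more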;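 also: plate controls were cells with TRAIL plus DMSO for no effect and medium-only wells lacking cells for full effect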
TRAIL sens C8 – caspase-8 TRAIL sensitization | 360,000 tested, 1% active | NB7+C8 cells + TRAIL, ATPlite viability luminescence | inhibition (viability loss, TRAIL sensitization), % at 10 µM;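 active = compounds causing at least 50% loss of cell viability in the single-dose screen, relative to plate controls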
STAT3 blocker – inhibitors of IL-6 induced STAT3 signaling; AID 862; U3A cells, IL-6 STAT3-luciferase reporter, luminescence; host cell line lacks STAT1; inhibition, % at 5.5 µM; 190,000 tested, 0.89% active;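 active = inhibition above the mean inhibition across all screened compounds plus 3 SD, cut at about 44% in these data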;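 also: 0% = DMSO only wells and 100% = 100 µM nifuroxazide control wells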
The depositor's hits bear a star; nt = not tested or not shown.

SMILES	STAT1 blocker	Platelet DG rel	PPC-1+TRAIL kill	TRAIL sens C8	STAT3 blocker
CC1(Cc2ccc(OC(F)(F)F)cc2)C(=O)Nc2ccc(S(=O)(=O)NC3CCCCC3)cc21 (centres undefined)	nt	nt	nt	64*	nt
Cc1ccc(NC(=O)c2nc[nH]c2C(=O)Nc2ccccc2F)cc1	nt	nt	nt	1	nt
Cc1cccc(N2CCN(C(=O)c3cc(S(=O)(=O)N4CCOCC4)cn3C)CC2C)c1 (centres undefined)	nt	10	nt	-2	nt
CCOc1ccc(-c2nc(-c3cccnc3)no2)cc1	-44	12	32	58*	37
CCn1c(SCC(=O)Nc2oc(C)c3c(C)n[nH]c(=O)c23)nnc1-c1ccco1	nt	nt	nt	-16	nt
Cc1ccc(/C(N)=N/OC(=O)c2ccc(F)cc2)cc1	-65	13	9	74*	14
CCOC(=O)c1sc(N(Cc2ccccc2)C(=O)CSc2ncn[nH]2)nc1C	7	-1	-3	3	7
Cc1ccccc1C(=O)OCn1nnc2ccccc2c1=O	4	92*	9	3	7
CC1(C)Oc2cc3oc(-c4cc(O)cc(O)c4)cc3cc2CC1O (centres undefined)	nt	7	nt	80*	nt
COc1cc(OC)cc(C(=O)Nc2ccc([N+](=O)[O-])cn2)c1	-2	18	16	-2	11
CC1(Cc2ccccc2F)C(=O)Nc2c(Cl)ccc(Cl)c21 (centres undefined)	nt	nt	nt	-7	nt
CCOC(=O)Cn1c(=O)n(Cc2ccco2)c(=O)c2ccc(C(=O)NC3CCCC3)cc21	7	90*	10	13	23
CC1=NN(c2nc(N)nc(/C(C#N)=C/c3ccc([N+](=O)[O-])o3)n2)C(C)(C)C1	nt	nt	nt	79*	nt
COc1ccc(NC(=O)c2ccc3c(c2)OCCO3)cc1OC	nt	4	nt	52*	nt
COc1ccc(C(C(=O)NC2CCCC2)N(C(=O)c2ccoc2C)c2ccc(C)cc2)cc1 (centres undefined)	-2	5	12	8	-8
CCCCOc1ccc(-c2nnc(-c3ccncc3)o2)cc1	-11	6	-40	14	5
NC(Cc1ccc(C(F)(F)F)cc1)c1csc(Nc2ccc(S(N)(=O)=O)cc2)n1 (centres undefined)	nt	nt	nt	0	nt
COCCNC(=O)c1onc(CSc2ccccc2F)c1C(=O)O	4	1	55*	-1	3
CCOCCc1nnc(NC(=O)CCS(=O)(=O)c2ccccc2)s1	nt	1	nt	-8	nt
O=C(CCc1ccccc1)N/N=C/c1cc(Br)ccc1O	-2	9	16	55*	17
COc1ccc2c(c1OC)C(=O)N(c1nccs1)C2	-35	2	5	10	-18
O=C(NCCC1=CCCCC1)c1[nH]c(C(F)(F)F)nc1-c1ccccc1	nt	nt	nt	6	nt
Cc1nc(C(F)(F)F)ccc1C(=O)N1CCCC(C)(C(=O)O)C1 (centres undefined)	nt	nt	nt	-1	nt
Cc1cc(C(=O)COC(=O)c2cccc(S(=O)(=O)N(C)C)c2)c(C)n1CC1CCCO1 (centres undefined)	nt	nt	nt	62*	nt
O=C(/C=C/c1ccccc1)Nc1ccc2c(c1)OCCO2	42*	0	nt	75*	79*
SMILES	STAT1 blocker	Platelet DG rel	PPC-1+TRAIL kill	TRAIL sens C8	STAT3 blocker
CN(C)S(=O)(=O)n1cc(/C=C(\NC(=O)c2ccccc2F)C(=O)N2CCCCC2)c2ccccc21	nt	nt	nt	-17	nt
CCOC(=O)C(=C1Nc2ccccc2N1)n1c(-c2cccnc2)nc2ccccc21	nt	nt	nt	71*	nt
Clc1ccc(-c2cc3nc(NCc4cccc(Cl)c4)ccn3n2)cc1	nt	nt	nt	13	nt
CCCCN(C)C(=O)c1ccc(Nc2nc(C(N)Cc3ccc(C(F)(F)F)cc3)cs2)nc1 (centres undefined)	nt	nt	nt	77*	nt
O=C1C(Br)=C(c2ccccc2)C(c2ccccc2)=C1c1ccccc1	nt	nt	nt	82*	nt
CCN1C/C(=C/c2ccc(OC)c(O)c2)C(=O)/C(=C/c2ccc(OC)c(O)c2)C1	-254	-1	50*	13	4
CCOc1ccc(S(=O)(=O)Nc2ccc3c(c2)OCO3)c2cccnc12	7	5	17	11	0
COc1cccc(/C=C/C(=O)c2c(O)cc(C)oc2=O)c1O	13	2	-18	11	-1
C[n+]1c(-c2ccccc2)cc2c(=Cc3ccccc3)c3ccccc3n21	nt	nt	nt	81*	nt
COc1ccc2oc(C(=O)Nc3ccc(C)cn3)c(C)c2c1	nt	-10	nt	33	nt
Oc1c(Cl)cc(Cl)cc1C=Nc1cc(C(F)(F)F)ccc1N1CCc2ccccc2C1	nt	13	37	53*	nt
O=C(O)C[C@H](O)C[C@H](O)/C=C/c1c(C2CC2)nc2ccccc2c1-c1ccc(F)cc1	nt	-1	nt	nt	nt
O=C(NC1CCCCC1)C(c1ccc2ncccc2c1)N(Cc1ccccc1)C(=O)c1cccs1 (centres undefined)	36*	-8	3	3	-4
CC[n+]1c(/C=C/N(C)c2ccccc2)n(-c2ccccc2)c2ccc(-c3nc4ccccc4s3)cc21	nt	-1	nt	91*	nt
O=C(Nc1ccc(-c2nc3ccccc3o2)cc1)C1CCCO1 (centres undefined)	-24	56*	-33	59*	43
Cc1[nH]c2ccc(C(=O)OCC(=O)NC3(C#N)CCCCC3)cc2c1C	nt	-5	nt	-1	nt
O=C(Cc1ccccc1[N+](=O)[O-])NCC(O)c1ccc2c(c1)OCO2 (centres undefined)	nt	nt	nt	-25	nt
CC(C)CN1C(=O)CSCC1(C)C(=O)NC(C)C (centres undefined)	nt	nt	nt	-2	nt
CC(=O)NCc1cn2c(C)csc2n1	-1	83*	nt	-2	4
Cc1nc2cc(NC(=O)NC(C)(C)C)ccc2n1C	-17	0	5	3	10
COc1cc(/C=N/NC(=Nc2ccc(C)cc2)c2nc3ccccc3s2)ccc1O	-26	8	-2	52*	-17
O=C(Nc1cccc(Oc2ccc(C(=O)O)c(C(=O)O)c2)c1)c1ccc(-c2ccccc2)cc1	nt	11	25	54*	nt
Cc1ccc2nc(C3CCCCC3)c(Cc3ccccc3)n2c1	nt	nt	nt	-4	nt
CN1/C(=C\C(=O)c2cccnc2)C(C)(C)c2ccccc21	-11	-5	-4	-10	-26

From PubChem BioAssay
